Assay results: the supplement of paper PMC11732987, “Enantioselective OTUD7B fragment discovery through chemoproteomics screening and high-throughput optimisation” (Communications Chemistry, 2025)

Legend:
Experiment in all cases: log2 ratio of Biotin-Ahx-Ub-VS probe labelling (fragment/DMSO); higher = less target engagement (more negative = stronger competition), active = hit call of the paper (q ≤ 0.05, log2 ratio ≤ -1)
Details in all cases: compound concentration: 200 uM; treatment time: 3 h
USP16 = USP16 (UniProt Q9Y5T5)
Method in brief: (§1)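 Labelled DUBs were enriched with NeutrAvidin, digested with LysC and trypsin, and run by diaPASEF LC-MS/MS. The labelling used Biotin-Ahx-Ub-VS at 0.5 µM final for 1 h on HEK293T lysate (495 µg per sample) previously treated in triplicate with fragment at 200 µM or vehicle for 3 h. Values are average log2 fragment/vehicle ratios by unpaired t-test on global-median-normalised Spectronaut quantities of proteins with ≥2 unique peptides.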

USP19 = molecular target: T1, USP19 (UniProt O94966)
T1 sequence (whole entry): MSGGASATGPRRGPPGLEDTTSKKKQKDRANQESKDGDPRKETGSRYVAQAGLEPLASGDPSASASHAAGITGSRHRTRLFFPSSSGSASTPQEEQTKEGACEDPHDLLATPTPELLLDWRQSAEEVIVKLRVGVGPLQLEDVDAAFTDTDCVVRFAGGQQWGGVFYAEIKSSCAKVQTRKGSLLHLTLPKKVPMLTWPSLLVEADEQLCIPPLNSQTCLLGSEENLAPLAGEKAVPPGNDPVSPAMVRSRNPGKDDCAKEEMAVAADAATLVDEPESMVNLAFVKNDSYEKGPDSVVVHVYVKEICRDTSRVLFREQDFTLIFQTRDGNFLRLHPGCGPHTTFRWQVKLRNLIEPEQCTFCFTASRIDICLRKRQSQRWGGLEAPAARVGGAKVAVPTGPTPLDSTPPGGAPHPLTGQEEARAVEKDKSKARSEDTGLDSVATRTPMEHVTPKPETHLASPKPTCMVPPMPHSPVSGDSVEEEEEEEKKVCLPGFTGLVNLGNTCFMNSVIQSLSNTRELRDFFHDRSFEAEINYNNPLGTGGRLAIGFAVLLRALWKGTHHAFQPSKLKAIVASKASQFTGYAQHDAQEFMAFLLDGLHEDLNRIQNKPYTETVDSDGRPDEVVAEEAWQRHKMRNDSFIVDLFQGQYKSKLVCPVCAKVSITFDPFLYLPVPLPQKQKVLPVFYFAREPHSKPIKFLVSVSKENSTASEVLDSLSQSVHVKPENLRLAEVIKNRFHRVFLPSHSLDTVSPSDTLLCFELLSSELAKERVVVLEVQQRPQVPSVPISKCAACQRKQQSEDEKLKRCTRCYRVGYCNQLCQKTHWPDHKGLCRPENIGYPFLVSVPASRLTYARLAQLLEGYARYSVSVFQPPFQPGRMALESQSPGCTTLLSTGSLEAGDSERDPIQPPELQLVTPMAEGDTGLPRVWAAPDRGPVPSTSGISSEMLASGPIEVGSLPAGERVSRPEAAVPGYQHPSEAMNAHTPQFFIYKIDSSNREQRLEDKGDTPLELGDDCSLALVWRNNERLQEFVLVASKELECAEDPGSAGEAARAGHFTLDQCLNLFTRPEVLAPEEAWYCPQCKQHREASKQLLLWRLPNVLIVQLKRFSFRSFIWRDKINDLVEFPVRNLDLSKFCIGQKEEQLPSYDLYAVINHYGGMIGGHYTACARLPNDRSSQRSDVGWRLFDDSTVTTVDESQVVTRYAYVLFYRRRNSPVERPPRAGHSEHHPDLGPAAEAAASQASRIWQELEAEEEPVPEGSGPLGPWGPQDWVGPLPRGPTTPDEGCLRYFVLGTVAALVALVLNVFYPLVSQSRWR
Method in brief: as §1

USP24 = USP24 (UniProt Q9UPU5)
Method in brief: as §1

USP25 = molecular target: T2, USP25 (UniProt Q9UHP3)
T2 sequence (whole entry): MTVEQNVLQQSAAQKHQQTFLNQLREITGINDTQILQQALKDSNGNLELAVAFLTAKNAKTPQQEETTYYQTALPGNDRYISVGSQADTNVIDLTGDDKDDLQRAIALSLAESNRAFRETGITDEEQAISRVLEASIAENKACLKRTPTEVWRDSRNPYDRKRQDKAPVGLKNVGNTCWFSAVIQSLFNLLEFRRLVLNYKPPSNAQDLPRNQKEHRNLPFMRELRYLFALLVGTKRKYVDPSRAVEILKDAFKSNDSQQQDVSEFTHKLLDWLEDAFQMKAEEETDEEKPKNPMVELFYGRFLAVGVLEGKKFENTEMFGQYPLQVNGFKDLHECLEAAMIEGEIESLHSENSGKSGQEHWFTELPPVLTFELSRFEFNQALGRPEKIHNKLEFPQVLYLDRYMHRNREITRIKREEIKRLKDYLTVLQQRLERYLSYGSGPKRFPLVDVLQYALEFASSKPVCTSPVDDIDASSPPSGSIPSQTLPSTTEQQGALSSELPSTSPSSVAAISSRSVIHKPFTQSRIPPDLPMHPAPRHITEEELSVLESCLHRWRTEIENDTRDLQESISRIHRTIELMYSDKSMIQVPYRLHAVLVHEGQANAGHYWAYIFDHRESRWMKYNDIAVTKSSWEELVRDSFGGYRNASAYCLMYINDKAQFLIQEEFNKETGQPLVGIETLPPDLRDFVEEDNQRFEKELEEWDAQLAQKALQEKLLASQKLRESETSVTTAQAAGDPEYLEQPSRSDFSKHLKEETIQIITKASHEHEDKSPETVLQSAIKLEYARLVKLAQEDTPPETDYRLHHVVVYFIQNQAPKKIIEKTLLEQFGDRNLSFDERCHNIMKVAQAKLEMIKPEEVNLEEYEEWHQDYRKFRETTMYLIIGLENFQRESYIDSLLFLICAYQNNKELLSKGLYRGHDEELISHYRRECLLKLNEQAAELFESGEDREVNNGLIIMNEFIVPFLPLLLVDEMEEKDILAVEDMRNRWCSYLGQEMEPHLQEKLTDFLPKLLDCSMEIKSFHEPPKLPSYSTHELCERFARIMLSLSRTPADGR
Method in brief: as §1

USP28 = molecular target: T3, USP28 (UniProt Q96RU2)
T3 sequence (whole entry): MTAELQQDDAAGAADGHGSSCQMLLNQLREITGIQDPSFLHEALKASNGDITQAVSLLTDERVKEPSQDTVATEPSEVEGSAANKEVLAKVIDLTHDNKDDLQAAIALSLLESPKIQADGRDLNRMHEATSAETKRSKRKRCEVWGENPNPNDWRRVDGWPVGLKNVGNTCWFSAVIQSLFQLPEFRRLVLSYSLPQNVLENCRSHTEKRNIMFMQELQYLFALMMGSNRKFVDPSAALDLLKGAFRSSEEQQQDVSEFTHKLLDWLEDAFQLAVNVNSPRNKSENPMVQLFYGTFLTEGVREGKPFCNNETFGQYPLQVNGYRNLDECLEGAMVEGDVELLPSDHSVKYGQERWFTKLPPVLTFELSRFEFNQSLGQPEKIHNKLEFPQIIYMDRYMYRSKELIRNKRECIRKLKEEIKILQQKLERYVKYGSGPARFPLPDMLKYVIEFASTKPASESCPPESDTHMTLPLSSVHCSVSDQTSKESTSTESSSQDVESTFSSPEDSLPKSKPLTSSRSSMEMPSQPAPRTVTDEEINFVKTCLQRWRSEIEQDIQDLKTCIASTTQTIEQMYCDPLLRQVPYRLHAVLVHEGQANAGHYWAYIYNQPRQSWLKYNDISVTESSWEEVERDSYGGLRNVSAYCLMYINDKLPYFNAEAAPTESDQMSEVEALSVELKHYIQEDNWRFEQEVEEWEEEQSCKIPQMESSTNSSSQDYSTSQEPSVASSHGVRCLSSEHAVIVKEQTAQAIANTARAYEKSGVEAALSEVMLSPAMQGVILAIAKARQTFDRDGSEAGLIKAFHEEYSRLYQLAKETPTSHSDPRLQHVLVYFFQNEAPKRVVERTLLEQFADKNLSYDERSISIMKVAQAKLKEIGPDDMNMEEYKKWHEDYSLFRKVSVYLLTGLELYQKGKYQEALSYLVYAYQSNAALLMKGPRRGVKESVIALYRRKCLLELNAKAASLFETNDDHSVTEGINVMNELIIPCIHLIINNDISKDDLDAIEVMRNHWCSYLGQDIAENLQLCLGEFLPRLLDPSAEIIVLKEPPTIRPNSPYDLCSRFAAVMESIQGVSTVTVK
Method in brief: as §1

Measured: log2 ratio of Biotin-Ahx-Ub-VS probe labelling

Chain of USP16 (Q9Y5T5 whole entry, looked up, the tested form may be a part): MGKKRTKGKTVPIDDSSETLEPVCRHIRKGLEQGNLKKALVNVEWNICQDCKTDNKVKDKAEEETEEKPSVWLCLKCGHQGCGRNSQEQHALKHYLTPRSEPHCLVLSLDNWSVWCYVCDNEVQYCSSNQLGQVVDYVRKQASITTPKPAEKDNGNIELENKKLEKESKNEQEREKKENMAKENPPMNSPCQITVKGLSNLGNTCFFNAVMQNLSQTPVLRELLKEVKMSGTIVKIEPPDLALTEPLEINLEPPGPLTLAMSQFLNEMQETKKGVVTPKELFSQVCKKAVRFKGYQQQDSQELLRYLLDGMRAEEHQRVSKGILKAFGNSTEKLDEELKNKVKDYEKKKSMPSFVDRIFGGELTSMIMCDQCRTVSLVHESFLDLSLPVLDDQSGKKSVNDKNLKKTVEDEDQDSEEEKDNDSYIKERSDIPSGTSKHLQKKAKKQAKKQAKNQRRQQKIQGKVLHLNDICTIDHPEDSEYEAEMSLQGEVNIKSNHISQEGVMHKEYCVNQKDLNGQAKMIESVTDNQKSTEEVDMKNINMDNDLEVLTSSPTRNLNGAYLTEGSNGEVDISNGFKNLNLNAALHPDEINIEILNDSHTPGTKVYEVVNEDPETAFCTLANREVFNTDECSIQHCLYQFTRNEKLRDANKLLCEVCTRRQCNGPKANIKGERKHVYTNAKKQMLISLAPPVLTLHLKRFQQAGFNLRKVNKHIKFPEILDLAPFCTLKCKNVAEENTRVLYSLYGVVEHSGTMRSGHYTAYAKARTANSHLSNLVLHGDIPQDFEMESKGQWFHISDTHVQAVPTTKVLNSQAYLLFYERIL
Chain of USP24 (Q9UPU5 whole entry): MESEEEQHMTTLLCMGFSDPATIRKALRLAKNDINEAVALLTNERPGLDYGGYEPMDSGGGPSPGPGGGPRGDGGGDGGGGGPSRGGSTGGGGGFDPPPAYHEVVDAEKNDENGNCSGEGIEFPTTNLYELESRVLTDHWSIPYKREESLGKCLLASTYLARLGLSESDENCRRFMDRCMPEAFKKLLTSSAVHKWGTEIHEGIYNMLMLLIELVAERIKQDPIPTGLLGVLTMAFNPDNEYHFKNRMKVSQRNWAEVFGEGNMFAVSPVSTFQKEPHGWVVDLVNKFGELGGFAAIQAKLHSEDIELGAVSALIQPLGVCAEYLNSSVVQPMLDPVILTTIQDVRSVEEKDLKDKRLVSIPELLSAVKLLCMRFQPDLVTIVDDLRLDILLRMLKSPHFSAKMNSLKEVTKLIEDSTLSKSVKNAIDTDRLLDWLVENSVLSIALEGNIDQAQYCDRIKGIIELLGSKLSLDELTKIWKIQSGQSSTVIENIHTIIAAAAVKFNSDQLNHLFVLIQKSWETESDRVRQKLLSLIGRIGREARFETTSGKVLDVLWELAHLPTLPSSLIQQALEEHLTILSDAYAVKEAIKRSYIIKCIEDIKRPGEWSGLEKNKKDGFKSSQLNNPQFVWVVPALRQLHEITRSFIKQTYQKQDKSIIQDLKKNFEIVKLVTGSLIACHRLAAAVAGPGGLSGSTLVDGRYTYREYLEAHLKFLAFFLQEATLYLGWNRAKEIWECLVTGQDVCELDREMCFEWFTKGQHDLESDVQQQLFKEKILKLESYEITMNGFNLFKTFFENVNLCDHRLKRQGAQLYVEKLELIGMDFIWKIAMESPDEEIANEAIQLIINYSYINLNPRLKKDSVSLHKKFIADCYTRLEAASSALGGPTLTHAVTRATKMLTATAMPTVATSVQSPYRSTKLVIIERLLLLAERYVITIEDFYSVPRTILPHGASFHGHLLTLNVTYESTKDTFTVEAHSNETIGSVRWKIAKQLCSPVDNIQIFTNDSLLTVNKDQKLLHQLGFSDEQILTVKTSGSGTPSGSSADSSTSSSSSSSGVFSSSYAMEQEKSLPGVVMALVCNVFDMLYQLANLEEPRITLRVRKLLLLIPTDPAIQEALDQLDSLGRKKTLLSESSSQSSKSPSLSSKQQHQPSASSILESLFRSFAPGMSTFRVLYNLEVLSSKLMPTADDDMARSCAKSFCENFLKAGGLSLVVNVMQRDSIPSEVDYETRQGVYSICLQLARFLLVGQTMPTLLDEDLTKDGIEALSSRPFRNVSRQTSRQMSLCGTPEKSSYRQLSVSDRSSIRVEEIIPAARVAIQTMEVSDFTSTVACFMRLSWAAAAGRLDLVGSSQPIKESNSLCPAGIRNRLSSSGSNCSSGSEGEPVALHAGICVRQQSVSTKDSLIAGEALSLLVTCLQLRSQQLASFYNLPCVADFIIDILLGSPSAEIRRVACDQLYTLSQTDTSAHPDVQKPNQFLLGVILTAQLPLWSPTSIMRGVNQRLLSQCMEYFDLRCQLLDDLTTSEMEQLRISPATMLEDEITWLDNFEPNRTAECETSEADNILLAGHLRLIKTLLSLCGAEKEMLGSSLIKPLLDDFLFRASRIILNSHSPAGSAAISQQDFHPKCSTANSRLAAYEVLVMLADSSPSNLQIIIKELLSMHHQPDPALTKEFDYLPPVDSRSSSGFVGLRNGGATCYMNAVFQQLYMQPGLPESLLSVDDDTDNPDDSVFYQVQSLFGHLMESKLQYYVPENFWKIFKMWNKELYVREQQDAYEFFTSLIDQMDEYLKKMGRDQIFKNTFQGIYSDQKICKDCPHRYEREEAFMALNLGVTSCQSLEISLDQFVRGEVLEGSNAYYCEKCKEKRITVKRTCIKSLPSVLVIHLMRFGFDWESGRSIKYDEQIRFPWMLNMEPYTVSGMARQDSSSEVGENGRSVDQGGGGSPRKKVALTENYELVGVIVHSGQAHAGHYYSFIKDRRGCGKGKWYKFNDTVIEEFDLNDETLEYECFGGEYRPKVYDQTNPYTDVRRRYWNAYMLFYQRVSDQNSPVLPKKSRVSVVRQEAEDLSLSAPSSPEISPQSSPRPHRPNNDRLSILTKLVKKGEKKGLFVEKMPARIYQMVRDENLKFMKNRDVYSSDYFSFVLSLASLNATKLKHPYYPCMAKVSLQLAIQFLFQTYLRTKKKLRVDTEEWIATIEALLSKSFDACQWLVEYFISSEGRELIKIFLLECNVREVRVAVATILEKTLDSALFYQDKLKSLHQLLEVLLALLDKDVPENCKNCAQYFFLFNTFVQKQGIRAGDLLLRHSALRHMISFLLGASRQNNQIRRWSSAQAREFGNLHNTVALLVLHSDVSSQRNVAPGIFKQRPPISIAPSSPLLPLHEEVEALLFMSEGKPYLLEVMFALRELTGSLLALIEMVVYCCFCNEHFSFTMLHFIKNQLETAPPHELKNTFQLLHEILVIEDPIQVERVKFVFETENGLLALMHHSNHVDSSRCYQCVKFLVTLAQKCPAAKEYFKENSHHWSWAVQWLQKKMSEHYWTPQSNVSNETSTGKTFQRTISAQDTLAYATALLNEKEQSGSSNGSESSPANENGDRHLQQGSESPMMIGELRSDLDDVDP

Cc1ccn2cc(CNC(=O)CCl)nc2c1.Cl
inactive: USP16 0.0424 | USP19 -0.148 | USP24 -0.106 | USP25 -0.398 | USP28 -0.272
